Measurements reported in PubChem BioAssay (NCI).
The panel holds about 79,000 compounds, 15% with a hit somewhere; the sample as a whole holds those more often. Calls of active or inactive are those of the source. No stated cut-off is given here; in the data, active means growth inhibition above about 70%; inactive means the rest.

Legend:
[1] = NCI Yeast Anticancer Drug Screen. Data for the rad52 strain (AID 147);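 further: 0% = growth of vehicle-treated control cultures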; conditions: S. cerevisiae rad52 mutant growth inhibition, hits give high values
Method in brief: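 Here a repair-compromised yeast strain receives each compound; its growth is then quantified and normalised to vehicle-only controls.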

[2] = NCI Yeast Anticancer Drug Screen. Data for the wt1 strain (AID 149);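 further: 0% = growth of vehicle-treated wt1 cultures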; conditions: S. cerevisiae wt1 strain (SPY 50644) growth inhibition, hits give high values
Method in brief: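 Readout: yeast growth inhibition, normalised to vehicle controls, in the wt1 strain exposed to test compounds.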

[3] = NCI Yeast Anticancer Drug Screen. Data for the rad50EPP+ strain (AID 151);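 further: 0% = growth of vehicle-treated control cultures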; conditions: S. cerevisiae rad50 mutant strain, hits give high values
Method in brief: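 Read-out is yeast growth inhibition relative to vehicle; cells used were the rad50EPP+ strain.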

[4] = NCI Yeast Anticancer Drug Screen. Data for the rad50 strain (AID 155);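 further: 0% = growth of vehicle-only cultures of the same strain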; conditions: S. cerevisiae rad50 strain growth inhibition, hits give high values
Method in brief: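 Compounds were tested on a yeast strain with an engineered DNA damage repair alteration; the reported value is growth inhibition normalised to vehicle treatment.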

[5] = NCI Yeast Anticancer Drug Screen. Data for the mec2-1 strain (AID 157); conditions: S. cerevisiae mec2-1 strain, hits give high values
Method in brief: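 Using mec2-1 yeast: add compound, measure growth, express inhibition versus vehicle-treated cultures.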

[6] = NCI Yeast Anticancer Drug Screen. Data for the rad14 strain (AID 159);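 further: 0% = growth of vehicle-treated control cultures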; conditions: S. cerevisiae rad14 strain growth inhibition, hits give high values
Method in brief: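 Compound-treated yeast with a defined DNA-repair lesion; growth inhibition normalised to vehicle-treated cultures.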

[7] = NCI Yeast Anticancer Drug Screen. Data for the sgs1 mgt1 strain (AID 161);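 further: 0% = growth of cultures given vehicle only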; conditions: S. cerevisiae sgs1 mgt1 strain, hits give high values
Method in brief: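 Compounds are added to genetically altered yeast, and growth is compared with cultures given vehicle alone to give percent inhibition.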

[8] = NCI Yeast Anticancer Drug Screen. Data for the CLN2oe strain (AID 163);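 further: 0% = growth of vehicle-only control cultures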; conditions: S. cerevisiae CLN2oe strain, hits give high values
Method in brief: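 Whole-cell yeast growth assay. A strain engineered for altered cell-cycle control received compound, and inhibition relative to vehicle-treated cultures was recorded.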

[9] = NCI Yeast Anticancer Drug Screen. Data for the cln2 rad14 strain (AID 165);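 further: 0% = growth equal to vehicle treated cultures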; conditions: S. cerevisiae cln2 rad14 strain, hits give high values
Method in brief: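 Yeast strain cln2 rad14, bearing defects in cell cycle control and DNA repair, serves as the test system; values reflect growth inhibition compared with vehicle.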

[10] = NCI Yeast Anticancer Drug Screen. Data for the bub3 strain (AID 167); conditions: S. cerevisiae bub3 mutant strain, hits give high values
Method in brief: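 Growth of a checkpoint-deficient yeast mutant is measured after compound exposure. Values represent inhibition relative to vehicle.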

[11] = NCI Yeast Anticancer Drug Screen. Data for the wt2 strain (AID 169);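 further: 0% = growth of vehicle-treated yeast cultures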; conditions: S. cerevisiae wt2 strain growth inhibition, hits give high values
Method in brief: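 Treated yeast vs. vehicle-treated yeast: growth inhibition determined.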

[12] = NCI Yeast Anticancer Drug Screen. Data for the sgs1 strain (AID 173);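 further: 0% = growth of vehicle-only control cultures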; conditions: S. cerevisiae sgs1 mutant, hits give high values
Method in brief: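 A genetically defined yeast mutant is incubated with the test compound, and its growth is compared to that of the same strain given vehicle.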

[13] = NCI Yeast Anticancer Drug Screen. Data for the mlh1 rad18 strain (AID 175); conditions: S. cerevisiae mlh1 rad18 strain growth inhibition, hits give high values
Method in brief: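 Steps: expose repair-defective yeast to compound; measure growth; express inhibition against vehicle-treated controls.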

[14] = NCI Yeast Anticancer Drug Screen. Data for the rad18 strain (AID 177); conditions: S. cerevisiae rad18 mutant growth inhibition, hits give high values
Method in brief: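 Measured value is growth inhibition of a yeast strain bearing a DNA repair alteration, referenced to vehicle-treated cells.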

[15] = NCI Yeast Anticancer Drug Screen. Data for the mlh1 strain (AID 171);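 further: 0% = growth of vehicle-treated control cultures of the same strain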; conditions: S. cerevisiae mlh1 strain growth inhibition, hits give high values
Method in brief: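 A yeast strain with a defined genetic lesion serves as the test organism. Cultures receive compound or vehicle, and growth is measured.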

[16] = at 5.0 µM (retest, dose inferred, filed as 0.5)
[17] = at 50.0 µM (retest, dose inferred, filed as 5.0)

Measured: growth inhibition

CCOC(=O)c1csc(Br)n1
active: [4]; at 50.0 µM 98.6% | [5]; at 50.0 µM 99.5% | [7]; at 50.0 µM 97.8% | [9]; at 50.0 µM 83.5% | [10]; at 50.0 µM 99% | [13]; at 50.0 µM 78.3%
inactive: [1]; at 1.2 µM -2% | [1]; at 3.7 µM -3% | [1]; at 11.0 µM -7% | [1]; at 33.0 µM -5% | [1]; at 100.0 µM -9% | [2]; at 1.2 µM 3% | [2]; at 3.7 µM -3% | [2]; at 11.0 µM -3% | [2]; at 33.0 µM -3% | [2]; at 100.0 µM -5% | [3]; at 1.2 µM -2% | [3]; at 3.7 µM 4% | [3]; at 11.0 µM -2% | [3]; at 33.0 µM 0% | [3]; at 100.0 µM -4% | [4]; at 1.2 µM -5% | [4]; at 3.7 µM 1% | [4]; [16] -4% | [4]; at 11.0 µM 0% | [4]; at 33.0 µM -1% | [4]; [17] -3% | [4]; at 100.0 µM -12% | [5]; at 1.2 µM -7% | [5]; at 3.7 µM -2% | [5]; [16] -16% | [5]; at 11.0 µM -3% | [5]; at 33.0 µM -5% | [5]; [17] -7% | [5]; at 100.0 µM -3% | [6]; at 1.2 µM 0% | [6]; at 3.7 µM 2% | [6]; at 11.0 µM -2% | [6]; at 33.0 µM -4% | [6]; at 100.0 µM -8% | [7]; [16] -18% | [7]; [17] -6% | [8]; at 1.2 µM -2% | [8]; at 3.7 µM -5% | [8]; at 11.0 µM 0% | [8]; at 33.0 µM 0% | [8]; at 100.0 µM -4% | [9]; [16] -8% | [9]; [17] 39% | [10]; at 1.2 µM -5% | [10]; at 3.7 µM -4% | [10]; [16] -11% | [10]; at 11.0 µM -6% | [10]; at 33.0 µM -6% | [10]; [17] -7% | [10]; at 100.0 µM -14% | [11]; at 1.2 µM -2% | [11]; at 3.7 µM -2% | [11]; at 11.0 µM -2% | [11]; at 33.0 µM -4% | [11]; at 100.0 µM -4% | [12]; at 1.2 µM -2% | [12]; at 3.7 µM -2% | [12]; at 11.0 µM -1% | [12]; at 33.0 µM -3% | [12]; at 100.0 µM -6% | [13]; [16] -16% | [13]; [17] -18% | [14]; at 1.2 µM -1% | [14]; at 3.7 µM -3% | [14]; at 11.0 µM 1% | [14]; at 33.0 µM -4% | [14]; at 100.0 µM -14%

CCN(CC)CC(O)C1CCC(c2ccccc2)CC1 (centres undefined)
inactive: [1]; at 1.2 µM 2% | [1]; at 3.7 µM 11% | [1]; at 11.0 µM 22% | [1]; at 33.0 µM 52% | [2]; at 1.2 µM 1% | [2]; at 3.7 µM 10% | [2]; at 11.0 µM 5% | [2]; at 33.0 µM 13% | [2]; at 100.0 µM 40% | [3]; at 1.2 µM 4% | [3]; at 3.7 µM 6% | [3]; at 11.0 µM 15% | [3]; at 33.0 µM 23% | [3]; at 100.0 µM 68% | [4]; at 1.2 µM 5% | [4]; at 3.7 µM 12% | [4]; [16] 13% | [4]; at 11.0 µM 22% | [4]; at 33.0 µM 61% | [5]; at 1.2 µM 3% | [5]; at 3.7 µM 12% | [5]; [16] 11% | [5]; at 11.0 µM 16% | [5]; at 33.0 µM 42% | [5]; at 50.0 µM 36% | [6]; at 1.2 µM 13% | [6]; at 3.7 µM 34% | [6]; at 11.0 µM 41% | [7]; [16] 31% | [8]; at 1.2 µM 6% | [8]; at 3.7 µM 10% | [8]; at 11.0 µM 41% | [8]; at 33.0 µM 55% | [9]; [16] 28% | [9]; at 50.0 µM 65.3% | [10]; at 1.2 µM 1% | [10]; at 3.7 µM 8% | [10]; [16] 27% | [10]; at 11.0 µM 30% | [10]; at 33.0 µM 64% | [11]; at 1.2 µM 3% | [11]; at 3.7 µM 9% | [11]; at 11.0 µM 16% | [11]; at 33.0 µM 45% | [15]; at 1.2 µM 3% | [15]; at 3.7 µM 10% | [15]; at 11.0 µM 24% | [15]; at 33.0 µM 62% | [12]; at 1.2 µM 3% | [12]; at 3.7 µM 16% | [12]; at 11.0 µM 32% | [13]; [16] 36% | [13]; at 50.0 µM 68.9% | [14]; at 1.2 µM 7% | [14]; at 3.7 µM 12% | [14]; at 11.0 µM 13% | [14]; at 33.0 µM 32%
active: [1]; at 100.0 µM 78% | [4]; [17] 78% | [4]; at 50.0 µM 84.8% | [4]; at 100.0 µM 83% | [5]; [17] 76% | [5]; at 100.0 µM 79% | [6]; at 33.0 µM 89% | [6]; at 100.0 µM 98% | [7]; [17] 95% | [7]; at 50.0 µM 92.7% | [8]; at 100.0 µM 80% | [9]; [17] 70% | [10]; [17] 87% | [10]; at 50.0 µM 83% | [10]; at 100.0 µM 84% | [11]; at 100.0 µM 83% | [15]; at 100.0 µM 91% | [12]; at 33.0 µM 72% | [12]; at 100.0 µM 93% | [13]; [17] 86% | [14]; at 100.0 µM 78%

COc1ccc(S(=O)(=O)N/N=C\c2cc([N+](=O)[O-])cc(I)c2O)c(OC)c1OC
active: [1]; at 100.0 µM 94% | [4]; [17] 72% | [4]; at 50.0 µM 92.9% | [4]; at 100.0 µM 95% | [5]; [17] 76% | [5]; at 50.0 µM 73% | [5]; at 100.0 µM 83% | [6]; at 100.0 µM 96% | [7]; [17] 74% | [7]; at 50.0 µM 88.3% | [8]; at 100.0 µM 93% | [10]; at 100.0 µM 86% | [11]; at 100.0 µM 93% | [15]; at 100.0 µM 88% | [12]; at 100.0 µM 97% | [13]; [17] 73% | [13]; at 50.0 µM 85.5% | [14]; at 100.0 µM 93%
inactive: [1]; at 1.2 µM 0% | [1]; at 3.7 µM 9% | [1]; at 11.0 µM 20% | [1]; at 33.0 µM 42% | [2]; at 1.2 µM -7% | [2]; at 3.7 µM -8% | [2]; at 11.0 µM -8% | [2]; at 33.0 µM 9% | [2]; at 100.0 µM 49% | [3]; at 1.2 µM -5% | [3]; at 3.7 µM -6% | [3]; at 11.0 µM -5% | [3]; at 33.0 µM 17% | [3]; at 100.0 µM 63% | [4]; at 1.2 µM -7% | [4]; at 3.7 µM -7% | [4]; [16] 10% | [4]; at 11.0 µM 23% | [4]; at 33.0 µM 64% | [5]; at 1.2 µM -2% | [5]; at 3.7 µM -6% | [5]; [16] 14% | [5]; at 11.0 µM -7% | [5]; at 33.0 µM 15% | [6]; at 1.2 µM -3% | [6]; at 3.7 µM 4% | [6]; at 11.0 µM 13% | [6]; at 33.0 µM 39% | [7]; [16] 13% | [8]; at 1.2 µM -6% | [8]; at 3.7 µM -10% | [8]; at 11.0 µM -8% | [8]; at 33.0 µM 18% | [9]; [16] -8% | [9]; [17] 46% | [9]; at 50.0 µM 11.1% | [10]; at 1.2 µM -13% | [10]; at 3.7 µM -15% | [10]; [16] 1% | [10]; at 11.0 µM -5% | [10]; at 33.0 µM 15% | [10]; [17] 68% | [10]; at 50.0 µM 25.8% | [11]; at 1.2 µM -7% | [11]; at 3.7 µM -7% | [11]; at 11.0 µM -6% | [11]; at 33.0 µM 15% | [15]; at 1.2 µM 0% | [15]; at 3.7 µM -8% | [15]; at 11.0 µM 0% | [15]; at 33.0 µM 29% | [12]; at 1.2 µM -5% | [12]; at 3.7 µM -8% | [12]; at 11.0 µM 9% | [12]; at 33.0 µM 45% | [13]; [16] 15% | [14]; at 1.2 µM -1% | [14]; at 3.7 µM 0% | [14]; at 11.0 µM 13% | [14]; at 33.0 µM 37%
